Assay results published in PubChem BioAssay (NCATS).
Inconclusive results are not listed. Entries that show only a call come without a potency. Values without a mark were called inactive. Calls of active or inactive are those of the source. The call rests on the fitted dose curve; in most records, active means well fitted curve in the direction sought with a large enough effect; inconclusive means small, poorly fitted or top-dose-only effect, or another doubt; inactive means no such curve, though single readings can be large; an effect the other way counts as inactive or inconclusive.

Key:
[1] = biological target: Cellular tumor antigen p53 (Homo sapiens) (UniProt P04637); experiment: Primary qHTS for small molecule compounds that upregulate eGFP-tagged delta133p53alpha (in N-terminal) cells. (AID 2060322); settings: NCI-H358 eGFP-delta133p53alpha fluorescence, 24 h; activation: stronger effect = higher value; further: nearly all actives have a fitted effect of over 75% in size; further: potency means the concentration at half of the fitted maximal effect; on activation: series mostly up to about 56 µM
Chain of Cellular tumor antigen p53 (Homo sapiens) (P04637 whole entry, looked up): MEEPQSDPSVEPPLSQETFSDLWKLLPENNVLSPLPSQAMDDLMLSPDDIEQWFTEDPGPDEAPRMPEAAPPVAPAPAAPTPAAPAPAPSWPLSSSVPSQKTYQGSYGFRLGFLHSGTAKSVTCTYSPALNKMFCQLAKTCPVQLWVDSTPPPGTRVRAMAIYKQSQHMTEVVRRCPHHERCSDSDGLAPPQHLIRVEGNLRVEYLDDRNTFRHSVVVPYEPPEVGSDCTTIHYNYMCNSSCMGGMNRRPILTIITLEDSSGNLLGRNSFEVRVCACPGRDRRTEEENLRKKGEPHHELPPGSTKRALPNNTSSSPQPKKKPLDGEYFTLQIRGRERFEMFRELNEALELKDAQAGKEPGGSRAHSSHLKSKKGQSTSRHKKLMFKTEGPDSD
In short: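 NCI-H358 cells pre-induced 24 h with 10 ng/ml doxycycline to express N-terminal eGFP-delta133p53alpha, then dosed 24 h at 37C without doxycycline; fixed, Hoechst-stained, GFP intensity by laser scanning cytometry, normalized to DMSO (0%) and 57.5 uM 5-azacytidine (100%).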

[2] = biological target: Aldehyde dehydrogenase, mitochondrial (Homo sapiens) (UniProt P05091); experiment: qHTS for Inhibitors of the Aldehyde Dehydrogenase Family (ALDH2) Primary screen (AID 2061308); further: nearly all actives have a fitted effect of over 55% in size
[3] = biological target: Retinaldehyde dehydrogenase 3 (Homo sapiens) (UniProt P47895); experiment: qHTS for Inhibitors of the Aldehyde Dehydrogenase Family (ALDH1A3) Primary screen (AID 2061315)

CC12CCC(=O)C=C1C(O)CC1C2C(O)CC2(C)C1CC[C@]2(O)C(=O)CO (some centres undefined)
activation [1]: 5.67% | Potency [2]: inactive | Potency [3]: inactive

CC1(C)CCC2(C(=O)OC3OC(COC4OC(CO)C(O)C(O)C4O)C(O)C(O)C3O)CCC3(C)C(=CCC4C5(C)CCC(O)C(C)(C(=O)O)C5CCC43C)C2C1O (centres undefined)
activation [1]: 5.34% | Potency [2]: inactive | Potency [3]: inactive

CC1CCC23COC(=O)C2=CC(O)CC3C1(C)CCc1ccoc1 (centres undefined)
activation [1]: -14.3% | Potency [2]: inactive | Potency [3]: inactive

CC1CCC23COC(=O)C2=CC(O)CC3C1(C)CCC1=CC(=O)OC1O (centres undefined)
activation [1]: 0.763% | Potency [2]: inactive | Potency [3]: inactive

C=CC(C)(C)C12CC3C(=O)NC(Cc4cnc[nH]4)C(=O)N3C1Nc1ccccc12 (centres undefined)
activation [1]: 13.4% | Potency [2]: inactive | Potency [3]: inactive

C[C@@H]1C(=O)O[C@H]2C[C@]34[C@H]5C[C@@H](C(C)(C)C)[C@]36[C@@H](OC(=O)[C@H]6O)O[C@]4(C(=O)O5)[C@]21O
activation [1]: -22.1% | Potency [2]: inactive | Potency [3]: inactive

C=C(C(=O)OC)[C@]12O[C@@](C)(CC[C@@]3(O)/C(=C\C)C(=O)O[C@]3(C)C[C@@H]1OC(=O)C(CO)CN1CCCC1C(=O)O)CC2=O (some centres undefined)
activation [1]: -18.8% | Potency [2]: inactive | Potency [3]: inactive

C=CC(C)(CC/C=C(\C)CC/C=C(\C)CC(O)/C=C(\C)C(=O)O)O[C@@H]1O[C@H](CO)[C@@H](O)[C@H](O)[C@H]1O[C@@H]1O[C@H](CO)[C@@H](O)[C@H](O)[C@H]1O (some centres undefined)
activation [1]: -12.2% | Potency [2]: inactive | Potency [3]: inactive

C[C@@H]1O[C@@H](O[C@H]2[C@H](OC(=O)[C@]34CCC(C)(C)C[C@H]3C3=CCC5[C@@]6(C)C[C@H](O)[C@H](O[C@@H]7O[C@H](CO)[C@@H](O[C@H]8OC[C@](O)(CO)[C@H]8O)[C@H](O)[C@H]7O)[C@@](C)(CO)C6[C@H](O)C[C@@]5(C)[C@]3(C)C[C@H]4O)OC[C@H](O)[C@@H]2O)[C@H](O)[C@H](O)[C@H]1O[C@@H]1OC[C@@H](O)[C@H](O[C@@H]2OC[C@](O)(CO)[C@H]2O)[C@H]1O (some centres undefined)
activation [1]: -17.6% | activity change, negative = inhibition [2]: 8.6% [at 11.2 µM] | activity change, negative = inhibition [3]: -7.49% [at 11.2 µM]

C=CCC1=C[C@]2(OC)[C@H](C)[C@@H](c3ccc4c(c3)OCO4)O[C@]2(OC)CC1=O
activation [1]: 1.53% | Potency [2]: inactive | Potency [3]: inactive

CCC(=O)OCC(=O)[C@@]1(OC(=O)CC)[C@@H](C)C[C@H]2[C@@H]3CCC4=CC(=O)C=C[C@]4(C)[C@@]3(F)[C@@H](O)C[C@@]21C
activation [1]: -5% | Potency [2]: inactive | Potency [3]: inactive

CCOc1cn(-c2ccc(F)cc2C)nc1C(=O)Nc1ccc(Oc2ccnc3cc(OC)c(OC)cc23)c(F)c1
activation [1]: 12.5% | Potency [2]: inactive | Potency [3]: inactive

CC(=O)O[C@H]1C[C@@]2(C)[C@@H](CC[C@H]3[C@@]4(C)C=CC(=O)[C@@H](C)[C@@H]4[C@H](OC(C)=O)C(=O)[C@@]32C)/C1=C(\CCC=C(C)C)C(=O)O
activation [1]: -16% | Potency [2]: inactive | Potency [3]: inactive

CC(=O)O[C@@H]1c2c(C)coc2C(=O)[C@@]23O[C@@H]2CC[C@H](C)[C@@]13C
activation [1]: -2.68% | Potency [2]: inactive | Potency [3]: inactive

C[C@@H]1O[C@@H](O[C@H]2[C@H](O[C@H]3[C@H](O[C@H]4CC[C@@]5(C=O)C(CC[C@]6(C)C5CC=C5C7CC(C)(C)C[C@@H](O)[C@]7(C)CC[C@]56C)C4(C)C)O[C@H](C(=O)O)[C@@H](O)[C@@H]3O)OC[C@@H](O)[C@@H]2O)[C@H](O)[C@H](O)[C@H]1O (some centres undefined)
activation [1]: -8.93% | Potency [2]: inactive | Potency [3]: inactive

C=C1CCC2C(OC(=O)C2(O)COC(C)=O)C2C(=C)C(O)CC12 (centres undefined)
activation [1]: -3.82% | Potency [2]: inactive | Potency [3]: inactive

CC(C)(O)C1CCC2(C)CCCC(C)(O)C2C1 (centres undefined)
activation [1]: 2.68% | Potency [2]: inactive | Potency [3]: inactive

C=C1CC[C@@]2(OC1)O[C@H]1CC3[C@@H]4CC=C5C[C@@H](O)C[C@@H](O[C@@H]6OC[C@H](O)[C@H](O)[C@H]6O[C@@H]6O[C@@H](C)[C@H](O)[C@@H](O)[C@H]6O)[C@]5(C)C4CC[C@]3(C)[C@H]1[C@@H]2C (some centres undefined)
activation [1]: -26% | Potency [2]: inactive | Potency [3]: inactive

COc1ccc(CN2CCN(CCCSc3cc(C(C)(C)C)c(O)c(C(C)(C)C)c3)CC2)c(OC)c1OC
activation [1]: 16.3% | Potency [2]: inactive | Potency [3]: inactive

O=C(O)CCc1cc2ccoc2cc1O[C@@H]1O[C@H](CO[C@@H]2OC[C@](O)(CO)[C@H]2O)[C@@H](O)[C@H](O)[C@H]1O
activation [1]: -11.5% | Potency [2]: inactive | Potency [3]: inactive

CC1=CC(=O)C2(OC3OC(C)C(O)C(OC(=O)/C=C/c4ccccc4)C3O)C=COC(OC3OC(CO)C(O)C(O)C3O)C12 (centres undefined)
activation [1]: -13.7% | Potency [2]: inactive | Potency [3]: inactive

CC(=O)OCC1=CCC2C(C)(C)CCCC2(C)C12CCC(C)(CC(=O)O)O2 (centres undefined)
activation [1]: 25.9% | Potency [2]: inactive | Potency [3]: inactive

Cc1cc(CO)c(O)c(C(=O)CC2CC(=O)NC(=O)C2)c1
activation [1]: -5.34% | Potency [2]: inactive | Potency [3]: inactive

CC1(C)CC[C@]2(C(=O)O[C@@H]3O[C@H](CO)[C@@H](O)[C@H](O)[C@H]3O)CC[C@]3(C)C(=CCC4[C@@]5(C)CC[C@H](O[C@@H]6O[C@H](C(=O)O)[C@H](O)[C@H](O)[C@H]6O)C(C)(C)C5CC[C@]43C)[C@@H]2C1 (some centres undefined)
activation [1]: -2.68% | Potency [2]: inactive | Potency [3]: inactive

N[C@H]1CN(c2c(F)cc3c(=O)c(C(=O)O)cn(C4C[C@@H]4F)c3c2Cl)CC12CC2 (some centres undefined)
activation [1]: -26% | Potency [2]: inactive | Potency [3]: inactive

O=C(/C=C\c1ccc(O)cc1)N[C@@H](Cc1ccc(O)cc1)C(=O)O
activation [1]: 17.9% | Potency [2]: inactive | Potency [3]: inactive

Cc1cc(C(C)Nc2ccccc2C(=O)O)c2nc(N3CCOCC3)cc(=O)n2c1 (centres undefined)
activation [1]: 14.3% | Potency [2]: inactive | Potency [3]: inactive

C=C1[C@@H]2[C@H]3OC(=O)C(=C)[C@@H]3CC[C@@](C)(O)[C@@H]2C[C@@H]1O[C@@H]1O[C@H](CO)[C@@H](O)[C@H](O)[C@H]1O
activation [1]: 15.2% | Potency [2]: inactive | Potency [3]: inactive

C=C1C(=O)O[C@H]2[C@H]1[C@@H](OC(=O)C(C)CO)C[C@@]1(C)[C@H](O)CCC(=O)[C@H]21 (some centres undefined)
activation [1]: -11.5% | Potency [2]: inactive | Potency [3]: inactive

CC(=O)OC[C@@]12[C@H](O)C[C@]3(C)C(=CCC4[C@@]5(C)CC[C@H](O[C@@H]6O[C@H](C(=O)O)[C@@H](O[C@@H]7O[C@H](CO)[C@@H](O)[C@H](O)[C@H]7O)[C@H](O)[C@H]6O[C@@H]6O[C@H](CO)[C@@H](O)[C@H](O)[C@H]6O)[C@](C)(CO)C5CC[C@]43C)[C@@H]1CC(C)(C)[C@@H](OC(C)=O)[C@@H]2O (some centres undefined)
activation [1]: -4.58% | Potency [2]: inactive | Potency [3]: inactive

C/C=C(\C)C(=O)O[C@@H](C)[C@H]1CC[C@]2(O)C3CCC4C[C@@H](OC5CC(OC)C(OC6CC(OC)C(OC7CC(OC)C(OC8OC(C)C(OC9OC(CO)C(O)C(O)C9O)C(OC)C8O)C(C)O7)C(C)O6)C(C)O5)CC[C@]4(C)C3[C@H](O)[C@@H](O)[C@]12C (some centres undefined)
activation [1]: 8.04% | activity change, negative = inhibition [2]: 4.67% [at 11.2 µM] | activity change, negative = inhibition [3]: -5.31% [at 11.2 µM]

O=C(OCC1=CC(Cl)C(O)C(OC(=O)c2ccccc2)C1O)c1ccccc1 (centres undefined)
activation [1]: -22.9% | Potency [2]: inactive | Potency [3]: inactive

COC(=O)C1=COC(OC2OC(CO)C(O)C(O)C2O)C2C(C)CC(=O)C12O (centres undefined)
activation [1]: -4.46% | Potency [2]: inactive | Potency [3]: inactive

CN(C)C(=O)CNC(=O)Cc1ccccc1
activation [1]: 5.02% | Potency [2]: inactive | Potency [3]: inactive

CNc1cccc(CCOc2ccc3c(c2)CN(CC(F)(F)F)C(=O)[C@H](CC(=O)O)C3)n1
activation [1]: 2.86% | Potency [2]: inactive | Potency [3]: inactive

CC(=O)OCC1=C[C@@H]2OC(=O)C3=CO[C@@H](O[C@@H]4O[C@H](CO)[C@@H](O)[C@H](O)[C@H]4O)[C@H]1[C@@H]32
activation [1]: -16.8% | Potency [2]: inactive | Potency [3]: inactive

O=C(/C=C/c1ccc(O)cc1)OC[C@H]1O[C@@H](O/C(=C\c2ccccc2)C(=O)O)[C@H](O)[C@@H](O)[C@@H]1O
activation [1]: -2.29% | Potency [2]: inactive | Potency [3]: inactive

C=C[C@@]1(C)CCC2C(=CCC3[C@]2(C)CCC[C@@]3(C)C(=O)O)C1 (some centres undefined)
activation [1]: -12.2% | Potency [2]: inactive | Potency [3]: inactive

C=C(C)[C@@H]1CC[C@]2(CO)CC[C@]3(C)[C@H](CC[C@@H]4[C@@]5(C)CC[C@H](O)C(C)(C)[C@@H]5CC[C@]43C)[C@@H]12
Potency [1]: 10.4 µM (active) | Potency [2]: inactive | Potency [3]: inactive

CC(=O)OC1C(O)CC(O[C@@H]2O[C@H](CO)[C@@H](O)[C@H](O)[C@H]2O)C2CCC3C(=O)OC(c4ccoc4)CC3(C)C21 (some centres undefined)
activation [1]: 3.05% | Potency [2]: inactive | Potency [3]: inactive

CN1c2ccccc2C(=O)N2CCC3c4ccccc4NC3C21 (centres undefined)
Potency [1]: 1.66 µM (active) | Potency [2]: inactive | Potency [3]: inactive

CC(=O)C=C=C1C(C)(C)CC(O[C@@H]2O[C@H](CO)[C@@H](O)[C@H](O)[C@H]2O)CC1(C)O (some centres undefined)
activation [1]: -1.79% | Potency [2]: inactive | Potency [3]: inactive

CCC(C)(OC(C)=O)C(=O)O[C@H]1[C@H](OC(C)=O)[C@]2(CO)[C@H](O)[C@H](O)[C@]3(C)C(=CCC4[C@@]5(C)CC[C@H](O[C@@H]6O[C@H](C(=O)O)[C@@H](O)[C@H](O[C@@H]7OC[C@H](O)[C@H](O[C@@H]8OC[C@H](O)[C@H](O)[C@H]8O)[C@H]7O)[C@H]6O[C@@H]6O[C@H](CO)[C@@H](O)[C@H](O)[C@H]6O)C(C)(C)C5CC[C@]43C)[C@@H]2CC1(C)C (some centres undefined)
Potency [1]: 3.2 µM (active) | activity change, negative = inhibition [2]: -13.5% [at 11.2 µM] | activity change, negative = inhibition [3]: 11.4% [at 11.2 µM]
